Experimental data: PubChem BioAssay AID687028 (Broad Institute, 2013)
The whole screen tested about 1,400 compounds, of which about 55 (4%) were called active. How the calls were made is not given here. Only a sample is shown. Results with a measured potency or affinity are listed apart.

experiment: A549 cell toxicity, dose response, cytotoxicity control, plate reader, cherry-pick samples (AID 687028); settings: series mostly up to 19.5 µM;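 further: cells incubated with compound for three days before reading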

| Structure (SMILES) | outcome |
| --- | --- |
| C[C@@H]1CCCCO[C@@H](CN(C)Cc2ccccc2)[C@@H](C)CN([C@H](C)CO)C(=O)c2cc(NC(=O)c3ccccc3)ccc2O1 | inactive |
| C[C@@H]1CN([C@H](C)CO)C(=O)c2cc(NC(=O)c3ccncc3)ccc2O[C@@H](C)CCCCO[C@H]1CN(C)Cc1ccc(Cl)c(Cl)c1 | inactive |
| C[C@H](CO)N1C[C@H](C)[C@@H](CN(C)C(=O)Cc2ccccc2)OCCCC[C@H](C)Oc2ccc(NS(=O)(=O)c3ccc(F)cc3)cc2C1=O | inactive |
| Cc1ccc(S(=O)(=O)N(C)C[C@@H]2OCCCC[C@H](C)Oc3ccc(NS(=O)(=O)c4c(C)noc4C)cc3C(=O)N([C@H](C)CO)C[C@H]2C)cc1 | inactive |
| C[C@@H]1CCCCO[C@@H](CN(C)C(=O)c2ccccc2)[C@@H](C)CN([C@@H](C)CO)C(=O)c2cc(NS(=O)(=O)c3ccc(F)cc3)ccc2O1 | inactive |
| Cc1ccc(S(=O)(=O)N(C)C[C@@H]2OCCCC[C@H](C)Oc3ccc(NS(=O)(=O)c4c(C)noc4C)cc3C(=O)N([C@@H](C)CO)C[C@@H]2C)cc1 | inactive |
| C[C@@H]1CCCCO[C@@H](CN(C)S(C)(=O)=O)[C@H](C)CN([C@@H](C)CO)C(=O)c2cc(NS(=O)(=O)c3ccc(Cl)cc3)ccc2O1 | inactive |
| C[C@@H]1CCCCO[C@@H](CN(C)S(=O)(=O)c2ccc(F)cc2)[C@@H](C)CN([C@H](C)CO)C(=O)c2cc(NC(=O)Nc3ccc(C(F)(F)F)cc3)ccc2O1 | inactive |
| COc1ccccc1CN1[C@H](CO)[C@H]2c3ccccc3N(C(=O)c3ccncc3)C[C@H]21 | inactive |
| COc1ccc(C)cc1N(CC(=O)Nc1ccc(S(=O)(=O)N2CCOCC2)cc1)S(C)(=O)=O | inactive |
| CCOc1ccc(C(=O)Nc2ccc(CN3CCOCC3)cc2)cc1Br | inactive |
| CCn1c(=O)n(CC)c2cc(N3CCCC3)c(NC(=O)c3ccc(C)cc3)cc21 | inactive |
| Cc1ccccc1S(=O)(=O)N1C[C@@H](O)COC[C@@H]2O[C@H](CC(=O)N3CCCCC3)CC[C@H]21 | inactive |
| C[C@@H]1CN([C@@H](C)CO)C(=O)Cc2cc(NS(=O)(=O)c3cn(C)cn3)ccc2O[C@H]1CN(C)Cc1ccc(C(=O)Nc2ccccc2N)cc1 | inactive |
| CCCNC(=O)N1[C@H](CO)[C@@H](c2ccccc2)C12CN(C(=O)C1CCCCC1)C2 | inactive |
| O=C(CN1CCN(c2cccc(C(F)(F)F)c2)CC1)N(C1CCCC1)C1CCS(=O)(=O)C1 (centres undefined) | inactive |
| Cc1cc(OCC(=O)NC(Cc2ccc(Cl)cc2)C(=O)O)c2c(C)c(C)c(=O)oc2c1 (centres undefined) | inactive |

| Structure (SMILES) | outcome |
| --- | --- |
| CCc1nc(SCc2ccccc2C)n[nH]1 | inactive |
| Cc1ccc(CCN2CC(C(=O)NCCc3ccccc3)CC2=O)cc1 (centres undefined) | inactive |
| Cc1noc(C)c1S(=O)(=O)Nc1cccc2c1O[C@H](CN(C)C(=O)NC(C)C)[C@H](C)CN([C@@H](C)CO)C2=O | inactive |
| CC(C)C[C@@H](COc1ccccc1)N1CCN(Cc2ccccc2)CCC1=O | inactive |
| C[C@H](CO)N1C[C@H](C)[C@@H](CN(C)C(=O)Nc2ccc(C(F)(F)F)cc2)OCCCC[C@H](C)Oc2ccc(NS(=O)(=O)c3cccs3)cc2C1=O | inactive |
| COc1ccc(S(=O)(=O)Nc2ccc3c(c2)C(=O)N([C@@H](C)CO)C[C@H](C)[C@@H](CN(C)C(=O)Nc2ccc(C(F)(F)F)cc2)OCCCC[C@H](C)O3)cc1 | inactive |
| C[C@H](CO)N1C[C@H](C)[C@@H](CN(C)C(=O)Nc2ccc(C(F)(F)F)cc2)OCCCC[C@H](C)Oc2ccc(NS(=O)(=O)c3ccc(F)cc3)cc2C1=O | inactive |
| COc1ccc(NC(=O)N(C)C[C@H]2OCCCC[C@@H](C)Oc3ccc(NS(C)(=O)=O)cc3C(=O)N([C@H](C)CO)C[C@H]2C)cc1 | inactive |
| COc1cccc(CNC(=O)[C@H]2[C@H](CO)[C@H]3Cn4c(ccc(-c5ccncc5)c4=O)[C@H]3N2C)c1 | inactive |
| N#C[C@H]1[C@@H](c2ccc(C3=CCCCC3)cc2)[C@@H](CO)N1S(=O)(=O)c1cccc(F)c1 | inactive |
| CCOc1ccc(NC(=O)CN(C)C(=O)c2ccccc2OCc2c(C)noc2C)cc1OCC | inactive |
| COc1ccc(N2CCN(c3cc(C(=O)NC4CCCCC4)ncn3)CC2)cc1OC | inactive |
| CC(C)(C)OC(=O)N[C@H]1C=C[C@@H](CC(=O)OCC(F)(F)F)C1 | inactive |
| CCN(CC)c1ccc2cc(C(=O)NCc3ccc(F)cc3)c(=N)oc2c1 | inactive |
| CC(=O)OCCCN(C)CC/C=C1/c2ccccc2CSc2ccccc21 | inactive |
| CC(C)Oc1ccc(S(=O)(=O)N2CCOCC2)cc1NC(=O)Cc1ccsc1 | inactive |
| Cc1ccccc1CN1CCN(CC(=O)NC(C)c2ccccc2)CC1 (centres undefined) | inactive |
